Source: PubChem (National Center for Advancing Translational Sciences (NCATS))
The list is not random: actives were taken first. Their share in the collection is about 7.9%.
MARV entry inh – qHTS for inhibitors of binding or entry into cells for Marburg Virus. Potency, µM (doses to about 37.8 µM), without a hit: top-dose activity change, negative = inhibition, most hits filed as inhibitors. 1.8% of 300,000 active. Marburg virus pseudotyped entry inhibition, cell reporter; calls by dose curve; tested in HEK293 cells; note: potency is the fitted concentration of half-maximal effect
LASV entry inh – qHTS for Inhibitors of binding or entry into cells for Lassa Virus; 1.2% of 300,000 active; Lassa virus pseudotype entry inhibition, cell reporter; Potency, µM (titrated, usually from 37.9 µM), for inactives: top-dose activity change, negative = inhibition, most hits filed as inhibitors; calls by dose curve; tested in HEK293 cells; note: potency is the fitted concentration of half-maximal effect; nearly all actives have a fitted effect of over 50% in size
HCMV inh – qHTS Assay for inhibitors of the human cytomegalovirus (HCMV); HFF cells, HCMV-luciferase reporter, 72 h; active compounds read low; activity change, negative = inhibition, % at 57.5 µM; 4.5% of 410,000 active; in the data active = activity change below about -60%; inconclusive = no clear call, values can overlap the other calls; inactive = above about -39%
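Two-dose cell screen: HFF monolayers treated with compounds and infected with luciferase-expressing HCMV at 1 PFU/cell, 72 h at 37C, then lysed for luciferase measurement.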
FMDV antiviral – High Throughput Screening for Foot and Mouth Disease Virus Antivirals; Potency, µM (doses to about 57.9 µM), inactives show top-dose activity change, negative = inhibition, most hits filed as inhibitors; 1.2% of 410,000 active; AID 1159524, 2015; FMDV antiviral cell-based qHTS; calls by dose curve; tested in HEK293T cells; note: read-out not given here; potency is the fitted concentration of half-maximal effect; nearly all actives have a fitted effect of over 45% in size
HCV inhibitor – qHTS Assay for Inhibitors of Hepatitis C Virus (HCV); Huh7.5.1 HCVcc-Cre infection, luciferase reporter, 44 h; Potency, µM (doses to about 41.8 µM), for inactives: at the highest dose activity change, negative = inhibition, usual class: inhibitors; 3.4% of 340,000 active; AID 651820, 2012; active = well fitted inhibition curve with a large enough effect; inconclusive = small, poorly fitted or top-dose-only effect, or another doubt; inactive = no such curve, though single readings can be large or run the other way; note: potency is the fitted concentration of half-maximal effect
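HCVcc-Cre virus at an moi near 0.5 was added right after compound to cells cultured 4 h from seeding (1,000 cells/well). Luciferase activity was determined 44 h later, 15 min after substrate addition at RT.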
* = called active by the depositor; u = inconclusive; x = not tested or not shown; [ ] = remark or other dose. % is set by controls: 0 for no effect and ±100 for the full control effect.

SMILES | MARV entry inh | LASV entry inh | HCMV inh | FMDV antiviral | HCV inhibitor
COCCNC(=O)CSc1nc2cc(OC)c(OC)cc2c(=O)n1Cc1ccc(OC)cc1 | u | -8% | 5 | -6% | -6%
COCCCNS(=O)(=O)c1ccc(N2CCCCS2(=O)=O)cc1 | x | -5%[46.1 µM] | -16 | -17% | x
Cc1cc(C)cc(N(CC(=O)NC2CCCCC2)C(=O)c2ccc(C)s2)c1 | u | -1% | 0 | x | 11µM*
Cc1ccc(-c2cc(C(=O)N(C)Cc3cnn(C)c3C)c3cc(Br)ccc3n2)cc1 | 8.9µM* | u | 6 | -8% | u
CCN=C1NN=C(c2cc(C)n(CCc3ccccc3)c2C)CS1 | u | u | 56 | -7% | -29%
C[C@H]1[C@@H](c2ccccc2)Oc2ccc(Cl)cc2S(=O)(=O)N1Cc1cccc(F)c1 | x | u | -27 | x | x
O=C(Nc1ccc2nc(N3CCOCC3)sc2c1)c1cc2ccccc2o1 | x | x | 44 | -29% | x
Cc1ccccc1N(CC(=O)NCc1ccccc1)C(=O)CCC(=O)Nc1nccs1 | -2% | u | 4 | -13% | u
CCOC(=O)c1ccc(NC(=O)c2nn(C)c3c2COc2ccccc2-3)cc1 | u | u | -30 | -4% | x
COc1ccc(C(=O)c2cc([N+](=O)[O-])ccc2N2CCOCC2)cc1 | u | u | -99* | -12% | u
COc1ccc(CNC(=O)COc2ccc(C(=O)c3ccc(F)cc3)cc2)cc1 | -45% | u | -20 | 0% | u
COc1ccc(NC(=O)Nc2cccc(OCc3cc(=O)n4cccc(C)c4n3)c2)c(OC)c1 | x | -14%[46.1 µM] | -19 | -16% | x
Cc1ccc2occ(CC(=O)Nc3ccc(Cl)c(C(F)(F)F)c3)c2c1 | u | 0%[46.1 µM] | -78* | -4% | x
Cc1cccc(-n2c3nc(=O)[nH]c(=O)c-3cc3cc([N+](=O)[O-])ccc32)c1 | u | u | -66* | 35µM* | 6%
O=C(Nc1c(F)cccc1F)c1cnc(N2CCN(c3ccccn3)CC2)c2ccccc12 | u | u | u | 13µM* | 13µM*
COc1ccc(S[C@]2(C(=O)N3CCCC3)CC(=O)N(c3ccc(Cl)cc3)[C@@H]2c2ccc(OC)cc2)cc1 | x | x | -20 | x | x
COC(=O)c1sc(N2C(=O)C(=O)/C(=C(/O)c3ccc(C)cc3)C2c2ccco2)nc1C (stereo not drawn) | -7%[46.1 µM] | 9% | x | 0% | -3%
N#C/C(=C\c1ccc(-c2ccc(Br)cc2)o1)C(=O)NCCc1c[nH]c2ccccc12 | u | u | -11 | -9% | 22µM*
COc1cc2c(cc1OC)C(c1cccs1)N(C(=O)c1cccc(S(=O)(=O)N(C)C)c1)CC2 (stereo not drawn) | -24%[46.1 µM] | u | u | -10% | u
COc1ccc(CN2CCOc3ccc(C(O)c4cccnc4)cc3C2)c(OC)c1OC (stereo not drawn) | x | x | x | -7% | x
COc1ccc(C(=O)/C=C/c2ccc(N(C)C)cc2)c(OC)c1 | 7.1µM* | 10µM* | -6 | 43% | u
CC(=O)NC(c1ccc(Cl)cc1Cl)c1ccc2cccnc2c1O (stereo not drawn) | x | x | -98* | 0% | 5.6µM*
Cc1ccc2[nH]c(C)c(/C=C/c3cc[n+](C)cc3)c2c1 | 8.9µM* | 3.2µM* | -100* | -26% | u
Nc1ccc(C(=O)OCC(=O)N2c3ccccc3Sc3ccccc32)cc1[N+](=O)[O-] | 21µM* | 16µM* | u | -8% | u
Cc1ccc(N=C2NC(=O)/C(=C\c3ccsc3)S2)c(C)c1 | -23% | u | -72* | 4% | -23%
SMILES | MARV entry inh | LASV entry inh | HCMV inh | FMDV antiviral | HCV inhibitor
CCN1CCCC1CNC(=O)c1cnn(-c2ncc3c(n2)-c2ccc(OC)cc2CC3)c1C1CC1 (stereo not drawn) | x | x | x | -8% | x
CCCSC1=C(C#N)[C@H](c2ccc(OC)cc2)C2=C(CC(C)(C)CC2=O)N1 | -10% | x | x | x | x
O=[N+]([O-])c1ccc(S(=O)(=O)NCC(c2cccnc2)N2CCOCC2)cc1 (stereo not drawn) | x | x | -30 | 5% | 4%
COc1ccc(N2CCN(CCCNC(=O)c3cc4sccc4n3C)CC2)cc1 | u | -14% | 7 | -25% | 13µM*
Cc1ccc2[nH]c3c(N4CCCCCC4)ncnc3c2c1 | 1% | x | x | x | 3.2µM*
Cc1ccc2sc(N(CCCN(C)C)C(=O)c3ccc(S(=O)(=O)N4CCOCC4)cc3)nc2c1C | -22% | 20% | -35 | -21% | u
Cc1cc2c(cc1C)NC(CC(=O)Nc1ccccc1)C(=O)N2 (stereo not drawn) | -4%[46.1 µM] | u | -100* | -1% | x
COc1ccc(-c2nc3cnc(Nc4ccc(F)c(Cl)c4)cc3n2C)cc1OC | x | x | -30 | x | x
COc1ccccc1NS(=O)(=O)c1ccc(Cl)c(NC(=O)c2sc3cc(Cl)ccc3c2Cl)c1 | -2% | u | -24 | 8% | -17%
CCOc1ccc(CNS(=O)(=O)c2ccc(-c3cc(C(F)(F)F)on3)s2)cc1 | x | 28%[46.1 µM] | -3 | -8% | x
FC(F)(F)c1ccccc1CN1CCC(Cc2ccccc2)CC1 | -4%[46.1 µM] | -5%[46.1 µM] | -7 | -16% | 23%
Cc1ccc(C(C)NC(=S)NCc2ccc(F)cc2)c(C)c1 (stereo not drawn) | u | -21% | -15 | 9% | u
CCCC(c1nnnn1Cc1ccc(OC)cc1)N1CCN(c2ccccc2OC)CC1 (stereo not drawn) | u | u | -4 | 35µM* | u
Cc1cc(/C=N/Nc2nc(N3CCOCC3)nc(N3CCOCC3)n2)c(C)n1-c1ccccc1 | u | u | -33 | -10% | u
CCOc1ccc(C(=O)NCc2ccc3c(c2)OCO3)cc1OCC | x | x | 25 | -12% | -14%
CCOc1ccc2[nH]c3c(N4CCN(c5ccccn5)CC4)ncnc3c2c1 | u | u | u | u | 1µM*
N#C/C(=C\c1cccc(NC(=O)c2ccccc2Cl)c1)C(=O)NCCc1ccccc1 | 11µM* | u | u | 28µM* | u
O=C1CN=C(c2ccccc2)c2cc(Br)ccc2N1 | x | x | -22 | 0% | 15%
COc1cccc2sc(N3CCN(C(=O)CCS(=O)(=O)c4ccc(F)cc4)CC3)nc12 | x | u | -88* | 20µM* | x
NC1=C(Br)C(=O)c2ccccc2C1=O | u | -10% | -86* | -19% | u
CC(C)Sc1nc2c(c(=O)[nH]c(=O)n2C)n1CCc1ccccc1 | -2% | u | -26 | -24% | 8%
Clc1cccc(N2CCN(CCCN3CCN(c4ccccc4)CC3)CC2)c1 | u | u | u | -23% | 11µM*
O=C(Oc1ccccc1C(=O)Nc1ccccc1)c1ccccc1Br | -14% | -21% | -66* | -29% | -25%
